High-throughput results: PubChem BioAssay, several laboratories
In the library only some 2.2% were active in any assay of this set; here they are far more common.
Cardio protect – cardioprotection against H2O2-induced cell death, primary screen, uHTS, H9c2 cells, ATPLite luminescence; H9c2 cardiomyocytes, H2O2 injury protection, 2 h; protection from H2O2 cell death, % at 20 µM; hit rate 0.63% among 360,000; AID 588492, 2011;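 active = compounds giving at least 50% protection of heart cells from peroxide-induced death in the single-dose screen, raw or plate-pattern-corrected value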;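 note: 0% = DMSO wells with peroxide and 100% = DMSO wells without peroxide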
MIN6 prolif – inducers of MIN6 beta-cell proliferation, primary screen, ATP luminescence, uHTS; MIN6 cells proliferation, ATPlite luminescence, 48 h; cells starved in 0.2% serum; 100% = growth in 10% serum; proliferation, % at 10 µM; hit rate 0.29% among 330,000;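 active = compounds whose signal lies at least 3.5 SD above the mean of all wells on their plate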;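 note: 0% = DMSO-treated cells in low-serum medium and 100% = 10% serum control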
Myeloid diff 2 – induction of myeloid progenitor differentiation, primary screen, cell-based, flow cytometry, MLPCN library. ER-HoxA9 myeloid progenitors, lysozyme-GFP differentiation. calls only at 10 µM. hit rate 1% among 360,000;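 active = normalized GFP-positive differentiation at or above the plate's own cutoff, the solvent-only control mean plus 3 SD; inconclusive = no clear call, values can overlap the other calls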;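 note: cells exposed to compound for four days before flow analysis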
ABCB6 inh 2 – ABCB6 transporter inhibitors, primary screen, K562-ABCB6 cells, flow cytometry, MLPCN library; ATP-binding cassette sub-family B member 6 (Homo sapiens), Q9NP58; K562-ABCB6 porphyrin accumulation, 1 h; hits give low values; fluorescence ratio to DMSO, % at 10 µM; hit rate 0.19% among 360,000; AID 602162, 2011;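 active = fluorescence ratio to DMSO below 75%, the collection mean minus 3 SD; inconclusive = too few cells collected in the well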;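 note: signal is porphyrin accumulated inside mitochondria; 100% equals median channel fluorescence of DMSO control wells; lower ratio means ABCB6 inhibition with less porphyrin fluorescence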
Target sequence (Q9NP58 whole entry, looked up): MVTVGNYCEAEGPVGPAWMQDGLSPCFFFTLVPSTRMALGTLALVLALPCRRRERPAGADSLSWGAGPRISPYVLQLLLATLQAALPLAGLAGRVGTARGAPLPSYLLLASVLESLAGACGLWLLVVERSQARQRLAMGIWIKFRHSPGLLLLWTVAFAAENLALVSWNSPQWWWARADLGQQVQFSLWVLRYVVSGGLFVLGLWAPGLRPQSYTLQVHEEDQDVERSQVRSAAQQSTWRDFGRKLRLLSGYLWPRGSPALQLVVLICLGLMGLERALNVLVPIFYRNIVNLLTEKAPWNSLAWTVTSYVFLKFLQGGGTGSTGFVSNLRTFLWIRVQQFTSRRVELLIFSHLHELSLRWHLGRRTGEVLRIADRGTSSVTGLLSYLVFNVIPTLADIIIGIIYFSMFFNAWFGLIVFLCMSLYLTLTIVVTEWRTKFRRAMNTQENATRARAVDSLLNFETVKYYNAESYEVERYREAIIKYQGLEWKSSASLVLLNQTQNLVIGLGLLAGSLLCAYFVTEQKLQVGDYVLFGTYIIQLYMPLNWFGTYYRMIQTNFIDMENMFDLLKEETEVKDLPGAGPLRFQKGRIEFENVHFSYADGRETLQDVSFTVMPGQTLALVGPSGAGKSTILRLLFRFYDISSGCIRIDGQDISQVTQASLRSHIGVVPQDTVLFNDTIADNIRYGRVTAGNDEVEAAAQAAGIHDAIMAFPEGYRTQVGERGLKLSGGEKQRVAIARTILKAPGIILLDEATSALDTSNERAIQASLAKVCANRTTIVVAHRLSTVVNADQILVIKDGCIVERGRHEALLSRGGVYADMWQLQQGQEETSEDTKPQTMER
iPSC survival up – enhancers of single-cell hiPSC survival, primary screen, ATPlite luminescence; survival enhancement, % at 20 µM; hit rate 0.044% among 360,000; 100% = ROCK inhibitor wells, 0% = DMSO; AID 602274, 2012; in the data active = survival enhancement above about 18%;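 note: cells exposed to compounds for 16 hours before the ATP read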
Numbers without * were called inactive; i = inactive; ? = inconclusive; / = no result given; + = active, no number.

SMILES	Cardio protect	MIN6 prolif	Myeloid diff 2	ABCB6 inh 2	iPSC survival up
COc1ccc(C(=O)N(Cc2ccccc2)c2cccc(C)c2)cc1S(=O)(=O)N1CCOCC1	2	-6	i	94	1
Nc1nc(N)c2c(n1)CN(Cc1ccc(Cl)cc1)C2	6	/	i	98	0
COc1cc(/C=N/NC(=O)c2sc(N)c(C#N)c2C)ccc1O	54*	1	i	96	-1
O=C(O)CCCCCN1C(=O)/C(=C/c2ccncc2)SC1=S	-2	-1	i	99	3
O=C(O)c1cccc(NC(=O)c2ccccc2NC(=O)c2cccc([N+](=O)[O-])c2)c1	6	-1	+	334	0
CC(C(=O)NCCN1C(=O)S/C(=C\c2cccs2)C1=O)N1C(=O)c2ccccc2C1=O (centres undefined)	-11	-1	i	96	-1
CCCC(=O)Oc1ccc2c(C)cc(=O)oc2c1	42	3	i	90	1
CC(C)CCN(C(=O)CNC(=O)c1ccco1)C(C(=O)NC1CCCCC1)c1ccco1 (centres undefined)	52*	1	i	99	2
Cc1ccc(S(=O)(=O)N2CCCc3cc(NC(=O)c4c(F)cccc4F)ccc32)cc1	-6	-5	+	93	0
O=C(NCc1ccc(S(=O)(=O)Nc2ccccc2Cl)s1)c1ccccc1	1	-3	i	105	0
O=C1OCc2cc(NC(=O)C3CCCO3)ccc21 (centres undefined)	0	-4	i	100	1
Cc1cccc(-c2nnc(SCC(=O)N3CCCC3)o2)c1	0	0	i	91	0
O=C(c1cccc(C(F)(F)F)c1)C1CCCN(C(=O)c2cc(C3CC3)[nH]n2)C1 (centres undefined)	-8	0	+	101	0
CN(C)c1nc(NCc2ccccc2)nc(SCC(=O)Nc2ccc(Cl)c(Cl)c2)n1	-12	-6	i	97	-2
O=C(Cc1ccc(Cl)cc1Cl)NC1CCCCCC1	4	-2	+	99	0
CCOC(=O)CCSc1nc(C)c2cc(OC)ccc2n1	6	3	i	100	-1
Cc1cc(C)n(CCC(=O)N/N=C/c2ccc(O)cc2O)n1	55*	0	i	100	-2
O=C(N/N=C/c1ccccc1O)c1cc[n+]([O-])cc1	54*	-2	i	96	0
O=C(CCc1nc2ccccc2c(=O)[nH]1)NNC(=O)c1ccccc1Cl	56*	4	i	98	0
CCN1CCSc2ccc(C(=O)NCc3ccccc3F)cc21	10	1	+	99	-2
Nc1c(C(=O)Nc2ccc(S(=O)(=O)N3CCCC3)cc2)sc2nc3ccc(OC(F)(F)F)cc3cc12	12	-3	i	229	0
C(=C\c1nccc2c1[nH]c1ccccc12)/c1ccccc1	3	-7	i	87	0
Cn1c(=O)c2nc3ccccc3nc2n(C)c1=O	-8	3	i	102	0
Cc1cc(NCCCN2CCOCC2)n2nc(C)c(-c3ccc(F)cc3)c2n1	14	1	i	98	0
COc1ccc2[nH]c(C)c(CCN(Cc3cccs3)C(=S)Nc3cccc(F)c3)c2c1	-30	-6	+	119	0
SMILES	Cardio protect	MIN6 prolif	Myeloid diff 2	ABCB6 inh 2	iPSC survival up
COCOc1ccc(C=O)c(O)c1	-1	-3	i	100	1
O=C(CN1C2CCCC1CC(NC(=O)C1CCCCC1)C2)Nc1ccccc1C(F)(F)F (centres undefined)	-4	-3	+	94	0
Cc1cc(C(=O)OCC(=O)Nc2cccnc2Cl)c2ccccc2n1	5	0	i	100	0
O=C(N/N=C/c1ccncc1)c1cccc(NC(=O)c2ccccc2Cl)c1	30	-2	i	99	2
O=c1oc(/C=C/c2ccc([N+](=O)[O-])s2)nc2ccccc12	10	-4	+	145	-1
CC(c1cccs1)N(Cc1ccco1)C(=O)Nc1ccc(Cl)c(Cl)c1 (centres undefined)	-9	-6	i	97	-1
CCN(CC)S(=O)(=O)c1cc(C(=O)NCCN2CCOCC2)ccc1Cl	0	3	i	99	0
CCN1CCN(C(=O)c2cc3c(-c4ccc(Cl)cc4)nn(C)c3s2)CC1	11	-2	+	98	-3
S=C(NCc1ccccc1)NC1CCCCC1	-2	-2	+	265	-1
CC(=O)Nc1ccc2nc3c(=O)n(C)c(=O)n(C)c3nc2c1	12	-3	+	152	0
COc1cccc(NC(=O)COc2ccc(C)cc2)c1	-12	-2	i	96	-2
Cc1ccnc(NC(c2ccsc2)c2ccc3ccc(C)nc3c2O)c1 (centres undefined)	54*	-7	i	102	-1
COc1ccc(-c2nc(CS(=O)CC(=O)NC3CCCC(C)C3C)c(C)o2)cc1OC (centres undefined)	-4	-4	+	96	0
CCCN(CC(=O)Nc1ccccc1C)C(=O)Cc1c[nH]c2ccccc12	-6	/	i	103	0
COc1ccc(CN2CCC[C@]3(N[C@H](c4ccc(OC)cc4)[C@@H]4C(=O)N(Cc5ccccc5)C(=O)[C@@H]43)C2=O)cc1	-1	/	i	99	1
COc1ccccc1NC(=O)COC(=O)/C=C/c1cccs1	19	1	i	95	0
Cc1cc(NC(=O)c2cc(-c3ccco3)on2)n(-c2ccccc2)n1	-1	1	i	109	3
CC(=O)Nc1cc(-c2ccccc2F)cn2c(-c3ccccc3)cnc12	4	/	i	103	8
CCCOc1cccc(-c2nn(-c3ccccc3)cc2/C=C(\C#N)C(=O)NCCCn2ccnc2)c1	16	0	+	125	-1
COc1cccc(-c2nnn(CC(=O)O)n2)c1	-2	-2	/	97	2
Cc1ccc(/C=N/N2C(=O)c3ccccc3NC2c2ccc(C)cc2)cc1 (centres undefined)	-9	0	+	104	-1
Cc1ccc(Nc2nc(Cl)c(C=O)s2)cc1Cl	-22	-6	+	170	-1
COc1cc(/C=N/NC(=O)c2cc(-c3ccc4c(c3)OCO4)n[nH]2)ccc1O	74*	4	i	105	-2
O=C(CCc1ccccc1)Nc1cccc([N+](=O)[O-])c1	-1	-2	i	104	-4
COCCn1ccc2c(OCC(=O)Nc3ccccc3OC)cccc2c1=O	54*	5	i	90	0
